# Entries with a potency or affinity are not part of this list.
# Tests used:
# Staphylococcus aureus = conditions: Concentration 20 uM; ASSAY_TEST Inhibition of Bacterial Growth; detection method Absorption (OD600); MEDIA CAMHB; plate type 384well; NBS; CORNING #3640; time 18 hr
# Escherichia coli = conditions: Concentration 20 uM; ASSAY_TEST Inhibition of Bacterial Growth; detection method Absorption (OD600); MEDIA CAMHB; plate type 384well; NBS; CORNING #3640; time 18 hr
SMILES,Inhibition (Staphylococcus aureus),Inhibition (Escherichia coli)
CCCCCNC(=N)N/N=C/c1c[nH]c2ccc(OC)cc12.O=C(O)/C=C\C(=O)O [TEGASEROD MALEATE],22.85%,-0.84%
Cc1c(O)c(=O)ccn1C [DEFERIPRONE],9.56%,-6.38%
CN(C)C(=O)C(CCN1CCC(O)(c2ccc(Cl)cc2)CC1)(c1ccccc1)c1ccccc1.Cl [LOPERAMIDE HYDROCHLORIDE],6.46%,2.77%
Cl.O=C1c2cccc3c2[C@H](CCC3)CN1[C@@H]1CN2CCC1CC2 [PALONOSETRON HYDROCHLORIDE],8.38%,4.34%
CCCN1C[C@H](CSC)C[C@@H]2c3cccc4[nH]cc(c34)C[C@H]21.CS(=O)(=O)O [PERGOLIDE MESYLATE],12.62%,4.25%
Oc1ncnc2[nH]ncc12 [ALLOPURINOL],15.53%,6.23%
COc1ccc2[nH]cc(CCN)c2c1 [5-METHOXYTRYPTAMINE],3.43%,-0.18%
CC[N+](C)(C)c1cccc(O)c1.[Cl-] [EDROPHONIUM CHLORIDE],15.74%,2.93%
NC(=O)C[S+]([O-])C(c1ccccc1)c1ccccc1 (configuration not stated) [MODAFINIL],3.29%,4.2%
C[C@]12CC[C@H]3[C@@H](CCC4=CC(=O)CC[C@@]43C)[C@@H]1CC[C@@H]2O [TESTOSTERONE],-3.69%,-8.96%
CCC1(c2ccc(N)cc2)CCC(=O)NC1=O (configuration not stated) [AMINOGLUTETHIMIDE],-4.21%,2.02%
C=C(C)[C@@H]1[C@H]2OC(=O)[C@@H]1[C@]1(O)C[C@H]3O[C@]34C(=O)O[C@H]2[C@]14C.CC(C)(O)[C@@H]1[C@H]2OC(=O)[C@@H]1[C@]1(O)C[C@H]3O[C@]34C(=O)O[C@H]2[C@]14C,10.5%,5.19%
CC(C)NCC(O)COc1cccc2[nH]ccc12 (configuration not stated) [PINDOLOL],7.44%,5.35%
O.O=P1(N(CCCl)CCCl)NCCCO1 (configuration not stated) [CYCLOPHOSPHAMIDE],2.64%,1.99%
C[C@H](CCC(=O)O)[C@H]1CC[C@H]2[C@@H]3[C@@H](O)C[C@@H]4C[C@H](O)CC[C@]4(C)[C@H]3CC[C@]12C [URSODIOL],5.15%,2.26%
CC(C)c1cccc(C(C)C)c1O [PROPOFOL],-2.39%,-13.59%
NS(=O)(=O)c1cc(C2(O)NC(=O)c3ccccc32)ccc1Cl (configuration not stated) [CHLORTHALIDONE],15.62%,-0.28%
c1ccc(Cn2ccnc2)cc1,13.36%,-1.92%
CC(O)(CS(=O)(=O)c1ccc(F)cc1)C(=O)Nc1ccc(C#N)c(C(F)(F)F)c1 (configuration not stated) [BICALUTAMIDE],-1.51%,6.59%
Cl.O=C1CC2(CCCC2)CC(=O)N1CCCCN1CCN(c2ncccn2)CC1 [BUSPIRONE HYDROCHLORIDE],17.44%,4.5%
CCOC(=O)c1ncn2c1CN(C)C(=O)c1cc(F)ccc1-2 [FLUMAZENIL],-0.36%,-2.76%

SMILES,Inhibition (Staphylococcus aureus),Inhibition (Escherichia coli)
CCN(C(C)=O)c1cccc(-c2ccnc3c(C#N)cnn23)c1 [ZALEPLON],2.73%,4.96%
Cl.FC(F)(F)c1cccc(N2CCNCC2)c1 [N- (3-TRIFLUOROMETHYLPHENYL)PIPERAZINE HYDROCHLORIDE (TFMPP)],-3.1%,6.36%
C#C[C@]1(OC(C)=O)CC[C@H]2[C@@H]3CCC4=CC(=O)CC[C@@H]4[C@H]3CC[C@@]21C [NORETHINDRONE ACETATE],11.13%,-1.23%
COC(=O)C1=C(C)NC(C)=C(C(=O)OC)C1c1ccccc1[N+](=O)[O-] [NIFEDIPINE],16.67%,3.8%
C#CCN(C)[C@H](C)Cc1ccccc1.Cl [SELEGILINE HYDROCHLORIDE],-22.3%,3.38%
Cl.NCC(O)c1ccc(O)c(O)c1 (configuration not stated),10.44%,0.24%
O=C1CN=C(c2ccccc2)c2cc([N+](=O)[O-])ccc2N1 [NITRAZEPAM],7.65%,5.89%
CN(C)CCOc1ccc(/C(=C(/CCCl)c2ccccc2)c2ccccc2)cc1.O=C(O)CC(O)(CC(=O)O)C(=O)O [TOREMIFENE CITRATE],24.11%,-1.37%
Cl.NCCc1ccc(O)c(O)c1 [DOPAMINE HYDROCHLORIDE],8.23%,-5.62%
COc1ccc(C(CN(C)C)C2(O)CCCCC2)cc1.Cl (configuration not stated) [VENLAFAXINE HYDROCHLORIDE],5.17%,7.16%
CN1C(=O)CN=C(c2ccccc2)c2cc([N+](=O)[O-])ccc21 [NIMETAZEPAM],10.78%,1.04%
Cl.O=C1CC[C@@]2(O)[C@H]3Cc4ccc(O)c5c4[C@@]2(CCN3CC2CC2)[C@H]1O5 [NALTREXONE HYDROCHLORIDE],14.26%,5.04%
CN1CCN2c3ncccc3Cc3ccccc3C2C1 (configuration not stated) [MIRTAZAPINE],-16.68%,-1.97%
CC(NC(C)(C)C)C(=O)c1cccc(Cl)c1.Cl (configuration not stated) [BUPROPION HYDROCHLORIDE],-23.91%,5.32%
CC(C)(C)NCC(O)c1cc(O)cc(O)c1.O=S(=O)(O)O (configuration not stated),5.47%,5.21%
Cl.N=C(N)NC(=O)c1nc(Cl)c(N)nc1N.O.O [AMILORIDE HYDROCHLORIDE],11.17%,2.12%
CCN(CC)CCOC(=O)C(O)(c1ccccc1)c1ccccc1.Cl,13%,-0.91%
COc1cc([C@@H]2c3cc4c(cc3[C@H](O)[C@H]3COC(=O)[C@H]23)OCO4)cc(OC)c1OC [PODOFILOX],6.19%,3.91%
COC(=O)C[C@](O)(CCCC(C)(C)O)C(=O)O[C@@H]1C(OC)=C[C@]23CCCN2CCc2cc4c(cc2[C@H]13)OCO4 [OMACETAXINE MEPESUCCINATE],10.39%,7.87%
CS(=O)(=O)O.O=C(O[C@@H]1C[C@@H]2C[C@H]3C[C@H](C1)N2CC3=O)c1c[nH]c2ccccc12,5.34%,6.66%
CN(C)CCC=C1c2ccccc2CCc2ccccc21.Cl [AMITRIPTYLINE HYDROCHLORIDE],5.1%,1.2%

SMILES,Inhibition (Staphylococcus aureus),Inhibition (Escherichia coli)
CNS(=O)(=O)Cc1ccc2[nH]cc(CCN(C)C)c2c1.O=C(O)CCC(=O)O [SUMATRIPTAN SUCCINATE],12.49%,0.9%
Br.Br.CN1CC[C@]2(c3cccc(O)c3)Cc3nc4ccccc4cc3C[C@H]2C1.O,5.38%,1.66%
CN1CCN(C(=O)O[C@H]2c3nccnc3C(=O)N2c2ccc(Cl)cn2)CC1 [ESZOPICLONE],-7.93%,-0.26%
CN1CC[C@@]23CCCC[C@@H]2[C@@H]1Cc1ccc(O)cc13.O=C(O)C(O)C(O)C(=O)O,4.84%,6.67%
CC(COc1ccccc1)N(CCCl)Cc1ccccc1.Cl (configuration not stated) [PHENOXYBENZAMINE HYDROCHLORIDE],12.58%,3.59%
CC[C@]1(O)CC[C@H]2[C@@H]3CCC4=CCCC[C@@H]4[C@H]3CC[C@@]21C [ETHYLESTRENOL],-6.51%,3.02%
Cn1c(=O)c2nc[nH]c2n(C)c1=O.O [THEOPHYLLINE],-24.23%,7.82%
CS(=O)(=O)Nc1ccc(Cc2noc(-c3ccc4[nH]cc(CCN)c4c3)n2)cc1.O.O,12.02%,7.87%
CC(=O)OC1C([N+]2(C)CCCCC2)C[C@H]2C3CC[C@H]4C[C@H](OC(C)=O)C([N+]5(C)CCCCC5)CC4(C)[C@H]3CCC12C.[Br-].[Br-] (some centres not stated),8.65%,6.22%
CC(C)CC(N(C)C)C1(c2ccc(Cl)cc2)CCC1 (configuration not stated) [SIBUTRAMINE],0.87%,6.8%
COCCCOc1ccnc(C[S+]([O-])c2nc3ccccc3[nH]2)c1C (configuration not stated) [RABEPRAZOLE],10.37%,7.16%
COc1cc(-c2ccc(=O)[nH]n2)ccc1OC(F)F [ZARDAVERINE],7.7%,-1.99%
O=C1Nc2ccc(Cl)cc2C(c2ccccc2Cl)=NC1O (configuration not stated) [LORAZEPAM],-3.94%,2.56%
C#C[C@]1(O)CC[C@H]2[C@@H]3CCC4=CC(=O)CC[C@@H]4[C@H]3CC[C@@]21C [NORETHINDRONE],-0.74%,4.04%
CN1[C@@H]2CC[C@H]1C[C@@H](OC(=O)c1c[nH]c3ccccc13)C2.Cl,18.1%,-3.68%
CC(=O)CC(c1ccccc1)c1c([O-])c2ccccc2oc1=O.[Na+] (configuration not stated) [WARFARIN SODIUM],12.98%,-2.34%
CC[C@@H](C(N)=O)N1CCCC1=O,18.53%,0.96%
O=C(O)C(Cl)Cl [DICHLOROACETIC ACID],11.87%,3.62%
COc1cc2c(cc1OC)[C@@]13CCN4CC5=CCO[C@H]6CC(=O)N2[C@H]1[C@H]6[C@H]5C[C@H]43 [BRUCINE],7.1%,-1.43%

# Reference: ChEMBL document CHEMBL4513141, “CO-ADD screening of NIH (USA) - Clinical Collection” (2021)
